Data: PubChem BioAssay (Tox21)
Where “and” joins values, the source holds several entries; their conditions need not be identical. Equal values may be shown once. Inconclusive results are not listed. A call without a number means that no potency is given here. A structure can be active in one record and inactive in another. Calls of active or inactive are those of the source. The call rests on the fitted dose curve; in most records, active means well fitted curve in the direction sought with a large enough effect in the repeat runs; inconclusive means weak or mixed curves; inactive means no such curve, though single readings can be large; an effect the other way counts as inactive or inconclusive.

Assays:
[1] = qHTS RealTime-Glo MT Cell Viability Assay in HEK293 cells - 16 hour (AID 1224872); further: nearly all actives have a fitted effect of over 50% in size; further: potency means the concentration at half of the fitted maximal effect
Outline: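 Assay medium contained NanoLuc luciferase plus cell-permeant prosubstrate, added with HEK293 cells at 600 cells/well. After 5 h at 37 C/5% CO2 compounds were added; plates stayed at 37 C for 40 h with serial luminescence reads.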

[2] = qHTS RealTime-Glo MT Cell Viability Assay in HepG2 cells - 8 hour (AID 1224873); further: nearly all actives have a fitted effect of over 55% in size; further: potency means the concentration at half of the fitted maximal effect
Outline: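 HepG2 cells mixed with RealTime-Glo MT reagents (NanoLuc plus cell-permeant prosubstrate) were seeded at 600 cells/well, incubated 5 h at 37 C/5% CO2, then pinned with compounds in DMSO; nonlytic luminescence tracked viability during 40 h treatment.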

[3] = qHTS RealTime-Glo MT Cell Viability Assay in HEK293 cells - 40 hour (AID 1224874); settings: RealTime-Glo luminescence; max response: stronger effect = lower value; further: nearly all actives have a fitted effect of over 50% in size; further: potency means the concentration at half of the fitted maximal effect
Outline: (§1)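 Tox21 screen in HEK293 using RealTime-Glo MT chemistry, with cells and reagent co-dispensed. Luminescence proportional to viable cell number was captured at intervals during 40 h compound exposure at 37 C.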

[4] = A CellTox Green Cytotoxicity Assay to monitor cytotoxicity in HEK293 cells - 24 hour (AID 1224875); further: nearly all actives have a fitted effect of over 45% in size; further: potency means the concentration at half of the fitted maximal effect
Outline: (§2)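 Seeding of HEK293 cells together with cytotoxicity dye preceded a 5 h incubation at 37 C/5% CO2. Test compounds in DMSO were then added and fluorescence monitored across 40 h.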

[5] = A CellTox Green Cytotoxicity Assay to monitor cytotoxicity in HepG2 cells - 16 hour (AID 1224876); further: nearly all actives have a fitted effect of over 45% in size; further: potency means the concentration at half of the fitted maximal effect
Outline: (§3)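 Nonlytic assay: viable cells exclude the dye, so fluorescence scales with cell death. HepG2 at 600 cells/well, compounds added after 5 h, signal read across 40 h.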

[6] = qHTS RealTime-Glo MT Cell Viability Assay in HepG2 cells - 32 hour (AID 1224877); further: nearly all actives have a fitted effect of over 55% in size; further: potency means the concentration at half of the fitted maximal effect
Outline: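 qHTS, HepG2, 600 cells/well, RealTime-Glo (NanoLuc + prosubstrate) added with cells; 5 h preincubation; DMSO compound addition; 37 C; luminescence at 0/8/16/24/32/40 h.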

[7] = A CellTox Green Cytotoxicity Assay to monitor cytotoxicity in HepG2 cells - 24 hour (AID 1224878); further: nearly all actives have a fitted effect of over 45% in size; further: potency means the concentration at half of the fitted maximal effect
Outline: as §3

[8] = A CellTox Green Cytotoxicity Assay to monitor cytotoxicity in HepG2 cells - 40 hour (AID 1224879); further: nearly all actives have a fitted effect of over 40% in size; further: potency means the concentration at half of the fitted maximal effect
Outline: as §3

[9] = qHTS RealTime-Glo MT Cell Viability Assay in HEK293 cells - 0 hour (AID 1224880); further: top concentration of the series differs between compounds; nearly all actives have a fitted effect of over 45% in size
Outline: as §1

[10] = A CellTox Green Cytotoxicity Assay to monitor cytotoxicity in HEK293 cells - 40 hour (AID 1224871)
Outline: as §2

| Structure (SMILES) | Potency [1] | Potency [2] | max response [3] | Potency [4] | Potency [5] | Potency [6] | Potency [7] | Potency [8] | Potency [9] | Potency [3] | Potency [10] |
| --- | --- | --- | --- | --- | --- | --- | --- | --- | --- | --- | --- |
| O=C(O)c1cc(-c2ccc(F)cc2F)ccc1O | inactive | inactive | -1.84% (inactive) | inactive | inactive | inactive | inactive | inactive | inactive | – | – |
| Nc1nc2c(ncn2COCCO)c(=O)[nH]1 | inactive | inactive | 0.456% (inactive) | inactive | inactive | inactive | inactive | inactive | inactive | – | – |
| CCCCCCCCCCCCCC[N+](C)(C)C | 21.1 µM (active) and 6.91 µM (active) | 18.8 µM (active) and 54.9 µM (active) and inactive | – | 37.6 µM (active) and 48.9 µM (active) and 26.8 µM (active) | – | 9.44 µM (active) and 19.5 µM (active) and 23.9 µM (active) | 10.6 µM (active) and 19.5 µM (active) and 23.9 µM (active) | 7.5 µM (active) and 15.5 µM (active) and 19 µM (active) | inactive | 3.35 µM (active) and 4.89 µM (active) and 2.13 µM (active) | – |
| C#Cc1ccc(-c2ccccc2F)cc1 | inactive | inactive | – | inactive | inactive | inactive | inactive | – | inactive | – | – |
| CN1CCC[C@@H]1CCO[C@](C)(c1ccccc1)c1ccc(Cl)cc1 | 19 µM (active) | inactive | – | 26.8 µM (active) | 21.3 µM (active) | 23.9 µM (active) | 21.3 µM (active) | 21.3 µM (active) | – | 16.9 µM (active) | – |
| CC1(C)[C@@H](O)CC[C@]2(C)[C@H]3C(=O)C=C4[C@@H]5C[C@@](C)(C(=O)O)CC[C@]5(C)CC[C@@]4(C)[C@]3(C)CC[C@@H]12 | inactive | inactive | 13.7% (inactive) | inactive | inactive | inactive | – | – | – | – | – |
| O[C@@H]([C@H](O)[C@H](O)CBr)[C@H](O)CBr | inactive | inactive | 2.46% (inactive) | inactive | – | inactive | inactive | inactive | inactive | – | – |
| Cc1ccc(C(C)C)cc2c(C)ccc1-2 | inactive | inactive | -5.67% (inactive) | inactive | inactive | inactive | inactive | inactive | inactive | – | – |
| O=C(c1ccc(O)c(O)c1)c1ccc(O)cc1O | inactive | inactive | – | – | – | inactive | – | – | inactive | 24.5 µM (active) | – |
| CC1(C)CCC[C@]2(C)[C@H]3CC(=O)O[C@]3(C)CC[C@@H]12 | – | inactive | – | 49 µM (active) | – | inactive | inactive | inactive | inactive | – | 49 µM (active) |
| Cc1c(C)c([N+](=O)[O-])c(C(C)(C)C)c([N+](=O)[O-])c1C | inactive | inactive | -0.27% (inactive) | inactive | inactive | inactive | inactive | inactive | inactive | – | – |
